# Rows were chosen to be rich in hits. Some 2.4% of all compounds tested hit in one or more screens of this group.
# NadD inh: blocks S. aureus nicotinate mononucleotide adenylyltransferase. purified NadD enzyme, colorimetric absorbance read-out. inhibition, % at 20 µM. actives 0.78% (n = 360,000). AID 602399; in the data active = inhibition above about 26%
# PP1 counter: PP1-alpha (human) inhibition in PP5 counter-screen | purified PP1alpha, OMFP fluorescence | inhibition, % at 6.7 µM | actives 0.9% (n = 320,000);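 active = inhibition above the mean inhibition of all tested compounds plus 3 SD, computed separately for each screening campaign, cut at about 15% in these data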
# PREPL inhibitor: inhibitors of human prolyl oligopeptidase-like enzyme PREPL; recombinant PREPL, fluorescence polarization activity-based probe; inhibition, % at 5.96 µM; Q4J6C6; actives 0.68% (n = 320,000); AID 2751; in the data active = inhibition above about 43%;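 also: 0% = enzyme with DMSO and 100% = wells lacking enzyme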
# Rpn11 block: blocks the human proteasome subunit Rpn11. O00487. human 26S proteasome, Ub4-pepOG fluorescence polarization; 20S core pre-blocked with epoxomicin. inhibition, % at 20 µM. actives 0.59% (n = 360,000). AID 588493;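 active = inhibition at 20 µM, scaled to each plate's controls, above about 33%, limit read from the data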
# PP5 inh: PP5 (human) phosphatase inhibition; purified PP5c, OMFP substrate fluorescence; inhibition, % at 6.7 µM; actives 0.18% (n = 320,000);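 active = inhibition above the campaign's mean inhibition across all tested compounds plus 3 SD, cut at about 9.5% in these data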;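 also: 0% = DMSO only and 100% = 100 µM cantharidin control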
# Rpn11 confirm: Rpn11 inhibition confirmation, single concentration. purified human 26S proteasome, Ub4-pepOG fluorescence polarization; proteasome pretreated with epoxomicin. shares compounds with Rpn11 block. inhibition, % at 20 µM. actives 29% (n = 1,900)
# MMP-2 inh: MMP-2 (human) inhibition counter-screen | shares compounds with Rpn11 block | recombinant MMP-2, FRET peptide cleavage fluorescence | inhibition, % at 20 µM | actives 4% (n = 1,900) | AID 602330;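 also: human MMP-2 activated beforehand with APMA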
# Thrombin inh: counter-screen for RPN11 inhibitors: inhibition of bovine thrombin | bovine thrombin cleavage of Ub4-pepOG, fluorescence polarization | AID 602333 | shares compounds with Rpn11 block | actives 13% (n = 1,900) | inhibition, % at 20 µM;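 active = mean inhibition at least 40% at 20 µM, or signal 3 deviations below plate average, so some actives read negative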;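 also: plate controls were thrombin with DMSO for no effect and buffer wells lacking thrombin for full effect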
# Target sequence (P00735 whole entry, looked up): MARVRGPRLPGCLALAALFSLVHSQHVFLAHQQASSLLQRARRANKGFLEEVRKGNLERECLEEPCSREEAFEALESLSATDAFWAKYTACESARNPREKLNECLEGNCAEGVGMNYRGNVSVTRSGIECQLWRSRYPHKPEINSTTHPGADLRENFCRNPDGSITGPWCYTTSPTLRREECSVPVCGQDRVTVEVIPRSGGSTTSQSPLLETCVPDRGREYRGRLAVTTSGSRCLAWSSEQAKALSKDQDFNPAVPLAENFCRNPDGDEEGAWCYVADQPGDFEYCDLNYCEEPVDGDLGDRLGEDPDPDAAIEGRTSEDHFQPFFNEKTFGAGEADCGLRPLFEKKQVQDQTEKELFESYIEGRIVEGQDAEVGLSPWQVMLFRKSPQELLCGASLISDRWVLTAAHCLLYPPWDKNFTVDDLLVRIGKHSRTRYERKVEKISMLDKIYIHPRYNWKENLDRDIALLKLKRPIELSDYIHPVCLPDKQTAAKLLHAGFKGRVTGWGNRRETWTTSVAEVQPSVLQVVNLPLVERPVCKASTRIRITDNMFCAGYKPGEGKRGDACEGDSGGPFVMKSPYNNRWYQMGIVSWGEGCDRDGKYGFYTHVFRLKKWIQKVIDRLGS
# * = called active by the depositor; / = no result shown; + = active, no number. Rule as the data show it, unless noted: active = inhibition above about 40%; inactive = the rest.
SMILES,NadD inh,PP1 counter,PREPL inhibitor,Rpn11 block,PP5 inh,Rpn11 confirm,MMP-2 inh,Thrombin inh
CSc1sc(-c2nnc(SCC(=O)Nc3ccc(Cl)cc3)n2C)c2c1C=CCC2,5,11,13,40*,-3,2,-16,4
CCC(C)Sc1cc(-c2nc3cc(C)ccn3c2NC2CCCCC2)ccc1OC (stereo not drawn),9,/,7,85*,/,8,-29,0
C=C1CCN(C(CC(C)C)C(=O)OC)S(=O)(=O)c2ccccc21 (stereo not drawn),1,0,-6,5,3,/,/,/
CC(=O)NC12CC3CC(C1)CC(C(=O)Nc1ccc(C)c(S(=O)(=O)N4CCCCCC4)c1)(C3)C2,-2,/,/,0,/,/,/,/
CN1CCN(S(=O)(=O)c2ccc3c(c2)oc(=O)n3C)CC1,0,4,0,61*,0,18,-33,11
CN(C)CCCNc1nc2cc(-c3ccc4c(ccn4C)c3)sc2c(=O)n1C,19,/,/,39*,/,18,7,-15
O=C(CCCc1ccccc1)NCCS(=O)(=O)N1CCN(c2ccccc2)CC1,4,/,/,-1,/,/,/,/
CCOP(=O)(c1ccccc1)c1nc(-c2ccc(F)cc2)oc1N1CCCCC1 (stereo not drawn),4,3,12,126*,4,-6,-20,-16
CCn1cc(C(=O)O)c(=O)c2cc(F)c(N/N=C/c3ccccc3[N+](=O)[O-])cc21,21,2,2,100*,-1,-15,11,-14
Cc1ccc2nc(NCCCO)[nH]c2c1,0,-3,4,41*,-1,-11,-35,-19
O=C(OCCc1cc2ccccc2c(=O)o1)c1cccc(Br)c1,-5,1,0,-9,1,/,/,/
C=CCc1c(C)nc(-c2ccccc2)nc1Nc1ccccc1O,-3,10,-2,55*,4,29,6,9
COc1ccc(S(=O)(=O)Nc2cccnc2)cc1,-5,-4,11,-10,1,/,/,/
COc1ccc(S(=O)(=O)N2CCN(C(=O)Nc3ccccc3OC)CC2)cc1,-2,-2,19,-2,3,/,/,/
Cc1ccc(-n2c(SCC(=O)N/N=C/c3c(C)nn(-c4ccccc4)c3C)nc3ccccc3c2=O)cc1,22,1,7,4,1,/,/,/
Cc1ccc(C(=O)C2=C(O)C(=O)N(Cc3ccco3)C2c2ccc(N(C)C)cc2)o1 (stereo not drawn),5,14,16,-16,0,/,/,/
CCOC(=O)c1c(NC(=O)COC(=O)c2ccc(Cl)nc2)sc(C)c1C,3,/,/,6,/,/,/,/
O=c1nc(/C=C/c2cccn2-c2ccc([N+](=O)[O-])cc2)cc(C(F)(F)F)[nH]1,1,5,0,40*,0,29,18,15
COc1ccc(/C=C2\SC(=S)N(CC(=O)Nc3nnc(C)s3)C2=O)cc1,5,-1,-1,41*,-1,3,-8,-5
CCN(CC1CCCO1)C(=O)CCc1nnc(CCc2ccccc2)o1 (stereo not drawn),1,/,/,-1,/,/,/,/
CCCCn1nnnc1C1(C)CCC(=O)N1Cc1ccc(C)cc1 (stereo not drawn),-6,/,/,/,/,/,/,/
Cc1nnc2sc(-c3ccc(NC(=O)c4ccc(-c5ccc(Cl)cc5Cl)o4)cc3)nn12,30,9,6,+,0,19,-41,44*
Cc1cc(N/N=C/c2ccc([N+](=O)[O-])o2)nc2ccccc12,14,1,-1,51*,0,25,-12,10
CC(OC(=O)/C(C#N)=C/c1ccco1)C(=O)N(C)c1ccccc1 (stereo not drawn),2,/,13,17,/,/,/,/
O=C(Nc1ccc(-c2csc(Nc3ccccc3)n2)cc1)c1cccc(C(F)(F)F)c1,15,-4,14,-4,5,/,/,/
SMILES,NadD inh,PP1 counter,PREPL inhibitor,Rpn11 block,PP5 inh,Rpn11 confirm,MMP-2 inh,Thrombin inh
Cc1cccn2c(=O)c3cc(C(=O)N4CCN(Cc5ccccc5)CC4)sc3nc12,0,-3,-4,-3,-2,/,/,/
Cc1ccc(-c2nn(-c3cccc(F)c3)cc2CNCc2cccnc2)o1,23,3,-2,48*,0,24,-13,21
COc1ccc(CN2C(=O)C(CC(C)C)Nc3ncnc(N4CCOCC4)c32)cc1 (stereo not drawn),0,-1,13,-14,4,/,/,/
CCNC(=O)C1(C)CCN(C(=O)c2c(F)ccc(C)c2F)C1 (stereo not drawn),-2,/,/,-2,/,/,/,/
COc1cccc(NC(=O)CN(C)C(=O)c2cc3c(s2)CCC3)c1,/,7,-5,/,2,/,/,/
O=C1N/C(=C/c2ccc(N3CCOCC3)o2)C(=O)N1c1ccccc1,5,-4,9,59*,5,166*,20,166*
CC(C)(C)NC(=S)NC1CC1,-1,-5,6,-6,-1,/,/,/
Cc1cccc(NC(=O)/C(=C\c2ccco2)NC(=O)c2cccs2)c1,-1,-2,0,32*,-1,4,-5,7
Cc1ccc(C(=O)NCCN2C3=NC[C@H](Cc4ccc(O)cc4)N3C[C@H]2Cc2ccc(O)cc2)cc1Br,8,8,26,-5,-1,/,/,/
COc1ccc(/C=C2\Oc3cc(OCC(=O)N4CCC[C@H]4CO)ccc3C2=O)c(OC)c1,-1,-2,9,75*,-1,73*,-53,62*
CCc1c(O)nc(SCC(=O)Nc2ccc(C)cc2)n(C2CCCCC2)c1=O,9,0,-4,85*,1,42*,1,28
Fc1ccc(-c2nc3c4ccccc4ccn3c2Cc2cccc(Cl)c2)cc1,9,/,/,43*,/,68*,4,74*
COc1ccc(/C=C/C(=O)Nc2ccc(OC)cc2[N+](=O)[O-])cc1,-5,0,12,44*,-1,39,-20,14
COCCN(C(=O)CSc1nnc(-c2cccc(F)c2)n1N)c1c(N)n(Cc2ccccc2)c(=O)[nH]c1=O,-4,-1,-8,8,0,/,/,/
O=C(NCc1n[nH]c(=S)n1-c1ccc(F)cc1)c1ccc(S(=O)(=O)N2CCOCC2)cc1,3,-1,23,92*,0,-5,53*,-10
N#Cc1c(N2CCN(C(=O)c3ccccc3Cl)CC2)nc(-c2ccccc2)c2c1CCCC2,20,-2,-3,10,0,/,/,/
COc1ccc(-c2nc(/C=C3\C(C)=Nc4ccccc43)c(O)o2)cc1,17,-5,25,/,3,/,/,/
CCS(=O)(=O)C1=NN2C(=N)/C(=C\c3ccc(SCc4ccco4)o3)C(=O)N=C2S1,11,/,/,+,/,122*,11,49*
CC(C)(C)OC(=O)N1CCCC(C(=O)Nc2ccc(C(=O)NCc3ccccc3)cc2)C1 (stereo not drawn),6,/,/,-1,/,/,/,/
